Structures are written as SMILES. A number with no mark means an inactive call. Active and inactive are the calls of the source.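 How the source made its calls: active means inhibition at or above 50% relative to wild type and mutant plate controls; inactive means inhibition below 50%.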

This experiment is described as follows: loss of swimming-algae plug formation – whole organism, Chlamydomonas reinhardtii, WT vs cilia-less mutant, absorbance, 96-well, primary screen (AID 463189).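 Further: 0% = wild type cc124 cells in DMSO and 100% = ciliumless bld1 mutant cells.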 To be noted: Chlamydomonas reinhardtii gravitaxis, OD600 absorbance, 2 days; at 10 µM; hits give high values.
As for `COC(=O)C1=C(C)N=C2SC(C)C(=O)N2C1c1cccs1` (centres undefined), the inhibition (in general, the relative decrease from the control value, in per cent) is 14.7%.

As for `COC(=O)C1=C(C)N=C2SC(C)C(=O)N2C1/C=C/c1ccccc1OC` (centres undefined), the inhibition was -14.7%.

`CCOc1ccc(/C(O)=C2/C(=O)C(=O)N(c3nc(C)c(C)s3)C2c2ccco2)cc1` (centres undefined): the inhibition was -2.1%.

As for `CCN(CC)CCCN1C(=O)C(=O)/C(=C(/O)c2ccc(Cl)cc2)C1c1ccccn1` (centres undefined), the inhibition was 24.6%.

For `CCc1cc(=O)oc2c(CN3CCCC3)c(O)c(Cl)cc12`, the inhibition is -9.29%.

Turning to `COc1cccc(-c2nc(NC(C)C)c3ccccc3n2)c1O`, the inhibition is 75.4% (active).

For `CCOc1ccc(C2C(C(=O)c3ccc(C)o3)=C(O)C(=O)N2CCN2CCOCC2)cc1OC` (centres undefined), the inhibition is -15.3%.

With `Oc1ccccc1-c1nc(NCc2ccco2)c2ccccc2n1`, the inhibition is -8.43%.

Regarding `COc1ccccc1-c1cc(-c2cc(Cl)ccc2O)n[nH]1`, the inhibition was -19.8%.

Regarding `N#Cc1nc(-c2ccccc2Cl)oc1N1CCCCC1`, the inhibition was 35.9%.

Consider `CC(C)Cn1nc(NC(=O)C(C)(C)C)c2cc3ccccc3nc21`, for which the inhibition was -27.1%.

On to `CCO/C(C)=N/n1c2nc3ccccc3nc2c2c(=O)n(CC(C)C)c(C)nc21`, for which the inhibition was 9.95%.

`O=C(NCCCn1ccnc1)C(Cc1ccccc1)N1C(=O)c2ccccc2C1=O` (centres undefined): the inhibition was 3.02%.

`O=C(O)CCCCCN1C(=O)CCC1=O`: the inhibition is 7.42%.

Turning to `CCCSc1nc(C)c(CC(=O)O)c(=O)[nH]1`, the inhibition was 21.4%.

As to `COc1cccc(-c2nc(NCCN3CCOCC3)c3ccccc3n2)c1O`, the inhibition was 95% (active).

In the case of `CC1CCCCN1C(=O)C12CCC(C)(/C(=N/O)C1)C2(C)C` (centres undefined), the inhibition is -7.07%.

Turning to `Oc1ccccc1-c1nc(NCCN2CCOCC2)c2ccccc2n1`, the inhibition is 62.5% (active).

For `CCC1CCCCN1c1nc(-c2cccc(OC)c2O)nc2ccccc12` (centres undefined), the inhibition was 3.59%.

Regarding `COc1ccc(C2C=C(c3ccc(Cl)cc3)Nc3nc(NC(C)=O)nn32)cc1` (centres undefined), the inhibition was 7.51%.

`Oc1ccc(Br)cc1-c1cc(-c2ccccc2F)[nH]n1`: the inhibition is -2.23%.

With `C=CCNc1nc(-c2cccc(OC)c2O)nc2ccccc12`, the inhibition was 1.52%.

With `COc1cccc(/C(O)=C2/C(=O)C(=O)N(CCN(C)C)C2c2ccc(Br)cc2)c1` (centres undefined), the inhibition is 28.7%.

For `CC1(C)CC(=O)C2=C(C1)Oc1nc3ccccc3cc1C2C(C#N)C#N` (centres undefined), the inhibition was 26.7%.

The values above are taken from PubChem BioAssay.
